Experimental data: PubChem BioAssay (NCI)
About 83,000 compounds went through this panel and 20% of them were active in at least one assay; those are over-represented in the sample as a whole.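 Single-concentration screen, 48 h exposure, 96-well plates. Endpoint: percent growth. Below 10 = active.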 Values without a mark were called inactive. The source made the active and inactive calls.

Tested on: MOLT-4 leukemia
Experiment: NCI-60 one-dose screen, 48 h (100 = growth as untreated, 0 = no growth, -100 = all killed)
Conditions: 10 µM unless noted

Compound	growth
O=[N+]([O-])c1ccc(N/N=C/c2c(O)ccc3ccccc23)nc1	10.5%
COc1cc(/C=C/c2nnc(-c3cc(-c4ccccc4)n[nH]3)o2)cc(OC)c1OC	69%
COc1cc2c(-c3nc4cc(Cl)c(F)cc4s3)cc(=O)oc2c(C)c1OC	-43% (active)
COc1cccc(-c2nnc(N)o2)c1	110%
CSc1nc2c(c(=O)n1C)C(c1ccccc1)C1=C(N2)/C(=C/c2ccccc2)CCC1 (stereo unspecified)	27.5%
CCCCCCC/C(=N\N=C(N)N)c1ccc(O)cc1	24.9%
CCOC(=O)c1c(NC(=O)C2CCCCC2C(=O)O)sc2c1CCCC2 (stereo unspecified)	105%
C[N+]1(CCC[N+]2(C)C[C@@H]3[C@H](C2)[C@@H]2C=C[C@H]3C2)CCOCC1 (stereo partly specified)	108%
O=C(CCc1nnc(SCc2ccccc2)s1)c1nc2ccccc2[nH]1	70.1%
c1csc([C@@H]2C[C@@H]3Cc4ccc5ccccc5c4N2O3)c1	78.3%
O=C1/C(=C/c2ccc([N+](=O)[O-])s2)Oc2ccc(Br)cc21	-16.8% (active)
CCCCCCC(C)(O)c1ccccc1 (stereo unspecified)	106%
CCOC(Cc1c(N)[nH]c(=S)[nH]c1=O)OCC	88%
CCN1C2=C(SC(=S)C1=C1SC(C(=O)OC)=C(C(=O)OC)S1)SC(=Nc1ccc(OC)cc1)C2=O	13.2%
CCOc1nc(-c2ccccc2)cc2c(O)c(-c3nnco3)[nH]c(=O)c12	30%
COc1cccc2c1O/C(=C\c1c([N+](=O)[O-])ncn1C)C2=O	85.3%
